According to PubChem BioAssay (NCATS):
Inconclusive results are not listed. Calls of active or inactive are those of the source. Calls come from the whole dose curve; as a rule, active = well fitted curve in the direction sought with a large enough effect; inconclusive = small, poorly fitted or top-dose-only effect, or another doubt; inactive = no such curve, though single readings can be large; an effect the other way counts as inactive or inconclusive.

How the values were obtained:
[1] = system: HACAT; assay: qHTS assay to identify novel small-molecules to repurpose for Merkel cell carcinoma treatment (AID 1296009); conditions: MCC and control cell lines, CellTiter-Glo viability, 72 h; at 44.8 µM (top of the series) unless noted; note: nearly all actives have a fitted effect of over 60% in size
Procedure, shortened: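 After compound transfer in DMSO, plates were kept 72 hr at 37 degree celsius. Luminescent ATP signal from CellTiter-Glo served as viability measure, normalized against DMSO and no-cell controls.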

[2] = system: C33A; assay: Primary qHTS to identify gynecologic anti-cancer compounds using libraries of approved drugs and bioactive compounds (AID 1345084); conditions: Gynecologic cancer cell panel viability, ATPlite luminescence, 48 h; series mostly up to 57.5 µM; note: % is set by controls: 0 for no effect and ±100 for the full control effect; nearly all actives have a fitted effect of over 55% in size
Procedure, shortened: (§1)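 Cells, 1,000 per well, were allowed to settle for 16 h at 37 C before compound addition. Five concentrations were tested for 48 h, and viability was read by ATPlite luminescence after 15 min at room temperature.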

[3] = system: CAOV3; assay: as above; conditions: Gynecologic cancer cell panel viability, ATPlite luminescence, 48 h; series mostly up to 57.5 µM
Procedure, shortened: as §1

[4] = system: CASKI; assay: as above; conditions: Gynecologic cancer cell panel viability, ATPlite luminescence, 48 h; series mostly up to 57.5 µM
Procedure, shortened: as §1

[5] = system: Es-2; assay: as above; conditions: Gynecologic cancer cell panel viability, ATPlite luminescence, 48 h; series mostly up to 57.5 µM
Procedure, shortened: as §1

[6] = system: HeLa; assay: as above; conditions: Gynecologic cancer cell panel viability, ATPlite luminescence, 48 h; series mostly up to 57.5 µM
Procedure, shortened: as §1

[7] = system: Hek293T; assay: as above; conditions: Gynecologic cancer cell panel viability, ATPlite luminescence, 48 h, control line for the selectivity index; series mostly up to 57.5 µM
Procedure, shortened: as §1

[8] = system: JEG-3; assay: as above; conditions: Gynecologic cancer cell panel viability, ATPlite luminescence, 48 h; series mostly up to 57.5 µM
Procedure, shortened: as §1

[9] = system: OV90; assay: as above; conditions: Gynecologic cancer cell panel viability, ATPlite luminescence, 48 h; series mostly up to 57.5 µM
Procedure, shortened: as §1

[10] = system: PA-1; assay: as above; conditions: Gynecologic cancer cell panel viability, ATPlite luminescence, 48 h; series mostly up to 57.5 µM
Procedure, shortened: as §1

[11] = system: Tov-21-G; assay: as above; conditions: Gynecologic cancer cell panel viability, ATPlite luminescence, 48 h; series mostly up to 57.5 µM
Procedure, shortened: as §1

[12] = system: Tov112D; assay: as above; conditions: Gynecologic cancer cell panel viability, ATPlite luminescence, 48 h; series mostly up to 57.5 µM
Procedure, shortened: as §1

[13] = system: SKOV3; assay: as above; conditions: Gynecologic cancer cell panel viability, ATPlite luminescence, 48 h; series mostly up to 57.5 µM
Procedure, shortened: as §1

C=CC(C)(O)C1CC2C3(C)CCCC(C)(C)C3C(O)C(O)C2(C)O1 (stereo not given)
inactive: outcome [1] | Potency [2] | Potency [3] | outcome [4] | Potency [5] | Potency [6] | Potency [7] | Potency [8] | Potency [9] | Potency [10] | Potency [11] | Potency [12]

CC(=O)OCC1OC(OC2COC(OC3COC(OC4C(OC5C(CO)OC(OC6CCC7(C)C(CCC8(C)C7CC=C7C9CC(C)(C)CCC9(C(=O)OC9OC(CO)C(O)C(O)C9OC9OCC(OC%10OCC(O)(CO)C%10O)C(O)C9O)C(O)CC78C)C6(C)C)C(O)C5O)OCC(O)C4O)C(O)C3O)C(O)C2O)C(OC(=O)/C=C/c2ccccc2)C(O)C1OC(C)=O (stereo not given)
inactive: outcome [1] inactive [at 4.96 µM] | activity change, negative = cytotoxicity [2] 6.07% [at 6.55 µM] | activity change, negative = cytotoxicity [3] -0.975% [at 6.55 µM] | activity change, negative = cytotoxicity [4] 5.64% [at 6.55 µM] | activity change, negative = cytotoxicity [5] -4.41% [at 6.55 µM] | activity change, negative = cytotoxicity [6] 6.46% [at 6.55 µM] | activity change, negative = cytotoxicity [7] 3.2% [at 6.55 µM] | activity change, negative = cytotoxicity [8] -2.72% [at 6.55 µM] | activity change, negative = cytotoxicity [9] -0.455% [at 6.55 µM] | activity change, negative = cytotoxicity [10] -23.4% [at 6.55 µM] | activity change, negative = cytotoxicity [13] 14.7% [at 6.55 µM] | activity change, negative = cytotoxicity [11] -3.47% [at 6.55 µM] | activity change, negative = cytotoxicity [12] 9.27% [at 6.55 µM]

CC1(C(=O)O)CCCC2(C)C3CCC4CC3(CCC12)CC4(O)CO (stereo not given)
inactive: outcome [1] | Potency [2] | Potency [3] | outcome [4] | Potency [5] | Potency [6] | Potency [7] | Potency [8] | Potency [9] | Potency [10] | Potency [11] | Potency [12]

CC(NC(=O)[C@H](Cc1ccccc1)NC(=O)OCc1ccccc1)C(=O)CF (stereo not given in full)
inactive: outcome [1] | Potency [2] | Potency [3] | outcome [4] | Potency [5] | Potency [6] | Potency [7] | Potency [8] | Potency [9] | Potency [10] | Potency [11] | Potency [12]

Cc1noc2c1-c1ccccc1C(c1ccc(Cl)cc1)=N[C@H]2CC(N)=O
inactive: outcome [1] | Potency [2] | Potency [3] | outcome [4] | Potency [5] | Potency [6] | Potency [7] | Potency [8] | Potency [9] | Potency [10] | Potency [13] | Potency [11] | Potency [12]

OCC(O)C(c1c[nH]c2ccccc12)c1c[nH]c2ccccc12 (stereo not given)
inactive: outcome [1] | Potency [2] | Potency [3] | outcome [4] | Potency [5] | Potency [6] | Potency [7] | Potency [8] | Potency [9] | Potency [10] | Potency [11] | Potency [12]

C[C@@H]1O[C@@H](O[C@@H]2\C=C/C=C\C=C/C=C\C[C@H](C)OC(=O)/C=C\[C@H]3O[C@@H]3C[C@H](O)C[C@]3(O)C[C@@H](O)[C@@H](C(=O)O)[C@H](C2)O3)[C@H](O)[C@H](N)[C@@H]1O
inactive: outcome [1] | Potency [2] | Potency [3] | outcome [4] | Potency [5] | Potency [6] | Potency [7] | Potency [8] | Potency [9] | Potency [10] | Potency [11] | Potency [12]

CC1(C)CC[C@]2(C(=O)OC3OC(CO)C(O)C(O)C3O)CC[C@]3(C)C(=CCC4[C@@]5(C)C[C@@H](O)[C@H](OC6OC(C(=O)O)C(O)C(O)C6O)C(C)(C)C5CC[C@]43C)[C@@H]2C1 (stereo not given in full)
inactive: outcome [1] inactive [at 9.27 µM] | activity change, negative = cytotoxicity [2] 5.49% [at 11.6 µM] | activity change, negative = cytotoxicity [3] -8.39% [at 11.6 µM] | activity change, negative = cytotoxicity [4] 3.29% [at 11.6 µM] | activity change, negative = cytotoxicity [5] -0.905% [at 11.6 µM] | activity change, negative = cytotoxicity [6] 5.76% [at 11.6 µM] | activity change, negative = cytotoxicity [7] -2.17% [at 11.6 µM] | activity change, negative = cytotoxicity [8] 17.5% [at 11.6 µM] | activity change, negative = cytotoxicity [9] 1.98% [at 11.6 µM] | activity change, negative = cytotoxicity [10] 4.09% [at 11.6 µM] | activity change, negative = cytotoxicity [11] 3.24% [at 11.6 µM] | activity change, negative = cytotoxicity [12] 0.489% [at 11.6 µM]

O=C(Cn1c2ccccc2c2nc3n(c(=O)c21)CCS3)N1CCCC1
inactive: outcome [1] | Potency [2] | Potency [3] | outcome [4] | Potency [5] | Potency [6] | Potency [7] | Potency [8] | Potency [9] | Potency [10] | Potency [11] | Potency [12]

NC(=O)C(O[C@@H]1O[C@H](CO[C@@H]2O[C@H](CO)[C@@H](O)[C@H](O)[C@H]2O)[C@@H](O)[C@H](O)[C@H]1O)c1ccccc1 (stereo not given in full)
inactive: outcome [1] inactive [at 17.4 µM] | Potency [2] | Potency [3] | outcome [4] | Potency [5] | Potency [6] | Potency [7] | Potency [8] | Potency [9] | Potency [10] | Potency [11] | Potency [12]

Cn1cc(-c2c[nH]c3ncnc(N4CCOCC4)c23)cn1
inactive: outcome [1] | Potency [2] | Potency [3] | outcome [4] | Potency [5] | Potency [6] | Potency [7] | Potency [8] | Potency [9] | Potency [10] | Potency [11] | Potency [12]

COC(=O)C1=CO[C@@H](O[C@@H]2O[C@H](CO)[C@@H](O)[C@H](O)[C@H]2O)[C@H]2[C@@H]1[C@H](O)C[C@]2(C)O
inactive: outcome [1] inactive [at 17.4 µM] | Potency [2] | Potency [3] | outcome [4] | Potency [5] | Potency [6] | Potency [7] | Potency [8] | Potency [9] | Potency [10] | Potency [11] | Potency [12]

CC1CCCCCCCc2cc(O)cc(O)c2C(=O)O1 (stereo not given)
inactive: outcome [1] | Potency [2] | Potency [3] | outcome [4] | Potency [5] | Potency [6] | Potency [7] | Potency [8] | Potency [9] | Potency [10] | Potency [11] | Potency [12]

CC1=CC2=C(C)C(=O)C(C)(O)C(O)C2CO1 (stereo not given)
inactive: outcome [1] | Potency [2] | Potency [3] | outcome [4] | Potency [5] | Potency [6] | Potency [7] | Potency [8] | Potency [9] | Potency [10] | Potency [11] | Potency [12]
